Measurements: PubChem BioAssay (NCI)
The panel holds about 83,000 compounds, 20% with a hit somewhere; the sample as a whole holds those more often.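 Interpretation: 100, growth as untreated; towards 0, rising growth inhibition; 0, no net growth; 0 to -100, cell death. Compounds scoring below 10 were considered active.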 A number with no mark means an inactive call. Activity calls are given as the source filed them.

tested on: OVCAR-3 ovarian; experiment: NCI-60 one-dose screen, 48 h (100 = growth as untreated, 0 = no growth, -100 = all killed); conditions: 10 µM unless noted

Row | Structure (SMILES) | growth
1 | CN(C)c1ccc(C2Nc3ccccc3-n3cccc32)cc1 (centres undefined) | 92.8%
2 | Nc1nc2c(c3ncccc13)C(c1cccc(Br)c1)Cc1ncccc1-2 (centres undefined) | -8.61% (active)
3 | O=[N+]([O-])c1cccc(-c2nc3sccn3c2-c2ccnc(NCCCNS(=O)(=O)c3ccc(F)cc3)n2)c1 | 4.12% (active)
4 | COc1ccc(-n2c(C)nc3c(c(C)nn3-c3ccccc3)c2=O)cc1 | -32.6% (active)
5 | COc1ccc(-n2cc(-c3ccccc3)c3c(SCC(=O)N/N=C/c4ccc([N+](=O)[O-])cc4)ncnc32)cc1 | 105%
6 | Nc1c(C(=O)Nc2ccccc2)sc2nc3c(cc12)CN(CCc1ccccc1)CC3 | 109%
7 | CCOC(=O)c1c2ncccc2n2c(=O)n(-c3ccc(Cl)cc3)nnc12 | 95.2%
8 | CCN(CC)CCCC(C)Nc1ccnc2c(OC)cccc12 (centres undefined) | 146%
9 | OC(c1cccc(C(F)(F)F)c1)c1cnccc1NC1CCCCCC1 (centres undefined) | 57.5%
10 | NC(=S)N/N=C/c1cc(-c2cccc(N)c2)ccn1 | 40.8%
11 | COc1ccc(CCN2CCCn3c2nc2ccccc2c3=O)cc1 | -4.64% (active)
12 | O=C(/C=C\c1cccc([N+](=O)[O-])c1)c1ccccc1 | -83% (active)
13 | CCOC(=O)C(Cc1cc(I)c(O)c(I)c1)NC(=O)c1ccccc1 (centres undefined) | 108%
14 | COc1cc(C#N)cc(OC)c1OCCN(CCOc1c(OC)cc(C#N)cc1OC)S(=O)(=O)c1ccc(C)cc1 | 118%
15 | CN1CCN(Cc2ccc(NC(=O)c3cncc(C#Cc4cncc5nccnc45)c3)cc2C(F)(F)F)CC1 | 69.9%
16 | Nc1nc(-c2ccc(F)cc2)cc(-c2cnn(-c3ccccc3)n2)n1 | 105%
17 | CC(=O)C1=C(O)C=C2Oc3c(C(=O)/C=C/c4ccccc4)c(O)c(C)c(O)c3[C@]2(C)C1=O | 27.5%
18 | COc1ccc(C/C(C)=C(\c2ccc(OCCN3CCCCCC3)cc2)c2ccc(OC(=O)C3CCCCC3)cc2)cc1 | 63.5%
19 | O=[N+]([O-])c1cccc(-c2nc3sccn3c2-c2ccnc(NCCCNS(=O)(=O)c3ccc(Br)cc3)n2)c1 | 51.2%
20 | CCOC(=O)/C=C/C(=O)[C@H](CC(C)C)NC(=O)[C@H](Cc1ccccc1)NC(=O)OCc1ccccc1 | 30%

Row | Structure (SMILES) | growth
21 | Cc1cc2cc3cc(C)c(N(C)C)cc3nc2cc1N(C)C | -25.5% (active)
22 | C=C1CCC2C3(C)COC(C)(C)OC3CCC2(C)C1C/C=C1/C(=O)OCC1OC(C)=O (centres undefined) | -9.88% (active)
23 | C=C1CC2(OC1=O)C(=O)N(CCCCCCCCCCCCN1C(=O)C3(CC(=C)C(=O)O3)c3ccccc31)c1ccccc12 (centres undefined) | 66.8%
24 | O=C1c2cccnc2C(=O)c2c1c(C(=O)OCCN1CCCCC1)c1ccccn21 | -2.68% (active)
25 | COc1ccccc1N1CCN(CCn2c(=O)c3c(c4ccccc4n3C)n(C)c2=O)CC1 | 103%
26 | C/C(=C(/c1ccc(O)cc1)c1ccc(OCCN(C)C)cc1)c1ccccc1 | 90.2%
27 | CCOC(=O)c1c2c(n3ccc(NC(=O)CCN4CCOCC4)cc13)C(=O)c1ncccc1C2=O | 4.63% (active)
28 | Cc1cc(=O)oc2cc(Oc3nc(-c4cccs4)cn4c(-c5cccs5)cnc34)ccc12 | 68%
29 | CC(C)[C@@H]1CC[C@]2(C(=O)NCCCCN=C(N)N)CC[C@]3(C)[C@H](CC[C@@H]4[C@@]5(C)CCC(=O)C(C)(C)[C@@H]5CC[C@]43C)[C@@H]12 | 55.4%
30 | Oc1cc(O)c2c(=S)cc(-c3ccc(Cl)cc3)oc2c1 | 17.6%
31 | COc1ccc(-c2cn3c(-c4ccc(OC)cc4)cnc3c(Oc3ccc4c(C)cc(=O)oc4c3)n2)cc1 | 46.6%
32 | CN1CCN(Cc2ccc(NC(=O)c3[nH]ncc3Nc3ccnc4ccsc34)cc2)CC1 | 22.6%
33 | Nc1nc2ccc(-c3nc4ccc5[nH]ncc5c4c4c3CCC4)cc2s1 | 39.4%
34 | Oc1ccc2c(=S)cc(-c3ccc(Br)cc3)oc2c1O | -21.7% (active)
35 | Clc1cccc(Nc2nc(Nc3cnc4ccccc4c3)c3[nH]cnc3n2)c1 | 73.6%
36 | COc1ccc(-c2cc(NC(=O)Nc3ccc(O)cc3)no2)cc1 | 87.4%
37 | CC(=O)CC(C)(C)c1ccc(Cl)cc1 | 97.4%
38 | O=C1C2CC=CCC2C(=O)N1CNc1ccc(Cl)cc1 (centres undefined) | 107%
39 | CN1CCN(Cc2ccc(NC(=O)c3[nH]ncc3Nc3ncnc4c3CCC4)cc2)CC1 | -5.87% (active)
